Measured values taken from PubChem BioAssay AID778 (Sanford-Burnham Center for Chemical Genomics, 2007).
About 20,000 (21%) of roughly 96,000 compounds were called active.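 How the source made its calls: active means CYP2C19 inhibition above a set limit at 5 µM in the primary screen (cut at about 50% in these data); inactive means the rest.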 A selection follows.

Molecular target: Cytochrome P450 2C19 (Homo sapiens) (UniProt P33261)
Assay: blockers of cytochrome P450 2C19 activity – biochemical, luminescence, ADME assay, primary screen (AID 778);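 further: plate controls were negative control wells for no effect and 2.5 mM tranylcypromine positive control for full effect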
Conditions: CYP2C19 Supersomes, luciferin-H EGE luminescence, 30 min; at 5 µM; stronger effect = higher value

Sequence of Cytochrome P450 2C19 (Homo sapiens) (P33261 whole entry, looked up): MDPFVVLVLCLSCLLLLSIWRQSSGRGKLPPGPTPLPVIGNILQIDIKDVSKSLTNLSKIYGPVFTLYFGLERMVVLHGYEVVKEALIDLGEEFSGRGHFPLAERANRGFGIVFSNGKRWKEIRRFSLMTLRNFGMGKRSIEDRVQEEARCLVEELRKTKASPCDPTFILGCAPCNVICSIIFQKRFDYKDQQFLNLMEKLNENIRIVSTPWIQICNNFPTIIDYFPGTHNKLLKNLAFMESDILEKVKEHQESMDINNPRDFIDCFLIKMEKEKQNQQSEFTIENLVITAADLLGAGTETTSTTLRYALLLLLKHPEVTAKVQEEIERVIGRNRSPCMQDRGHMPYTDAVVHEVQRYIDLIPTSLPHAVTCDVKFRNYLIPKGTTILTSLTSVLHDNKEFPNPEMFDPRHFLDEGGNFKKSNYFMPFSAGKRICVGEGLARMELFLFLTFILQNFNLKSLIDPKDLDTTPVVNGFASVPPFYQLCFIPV

inhibition, active:
Cc1cccc(CCNS(=O)(=O)c2ccc(S(=O)(=O)NC3CCCC3)cc2)c1 67.1%, CC(C)N(c1ccccc1)c1ncnc(NCCC(=O)O)c1[N+](=O)[O-] 55%, C/C(=N\NS(=O)(=O)c1ccc(Br)cc1)c1cccs1 69.6%, O=C1OC(NC(=O)c2ccccc2)C(N2CCOCC2)=C1Cl (stereo not drawn) 52.8%, COc1ccc(CCN=C2SCC(=O)N2C)cc1OC 88.2%, CCNC(=O)NC(=O)C(C)OC(=O)c1cc(S(=O)(=O)N2CCCCCC2)ccc1OC (stereo not drawn) 66%, C(=C\c1ccccc1)/CSc1nnc(-c2cccnc2)n1Cc1ccco1 72.6%, Cc1c(Br)cc(C(=O)N2CCCCCC2)c(C)c1C 96%, COc1cccc(N(CC(=O)NCCSc2ccccn2)S(C)(=O)=O)c1 53.8%, O=C(c1ccc(F)cc1)c1c[nH]c(C(=O)NCc2cccnc2)c1 65.3%, CCCc1nc2ccccc2c(C(=O)OCc2nnc(-c3cc(OC)c(OC)c(OC)c3)o2)c1CC 69.1%, O=c1c2ccccc2nc2n1C(CSCc1ccccc1)CS2 (stereo not drawn) 63.8%, Cn1c(=O)c2c(nc(SCC(=O)Nc3ccccc3N3CCCCC3)n2C)n(C)c1=O 86.6%, O=C1N=C(N2CCCC2)S/C1=C\c1cccc(Br)c1 58.2%, Cc1occc1C(=O)NNC(=S)NCC(C)C 74.6%, CC(C)CNC(=O)CC(c1ccccc1)c1c(O)ccc2ccccc12 (stereo not drawn) 58.9%, CCOC(=O)C(Sc1ncc(C#N)c(N)n1)C(C)C (stereo not drawn) 52.1%, CCCCC(=O)Nc1ccc2c(c1)OCCO2 50.3%

inhibition, inactive:
CCOC(=O)c1ccc(N2C(=O)CC(N3CC(C)OC(C)C3)C2=O)cc1 (stereo not drawn) 6.8%, O=C(OC(C(=O)NC1CCCC1)c1ccc(F)cc1)c1ccno1 (stereo not drawn) 8.1%, CC1CCC2(CC1)NC(=O)N(CC(=O)c1cccn1C)C2=O (stereo not drawn) 9.9%, c1ccc(CSc2nnc(-c3ccco3)c(-c3ccco3)n2)cc1 44.4%, O=C(CSc1nnc(-c2ccc(NS(=O)(=O)c3ccccc3)cc2)o1)NCC1CCCO1 (stereo not drawn) 46.1%, COCC(C)NC(=O)c1ccc(-n2nc(C(F)(F)F)cc2-c2cccs2)cc1 (stereo not drawn) 12.4%, COCCCn1c(Cc2csc(Nc3cccc(Cl)c3)n2)nnc1SCC(=O)OC1CCCCC1 27.4%, Cc1cc(C)c2nc(NC(=O)c3ccc4c(c3)OCO4)sc2c1 -1.4%, CCOC(=O)c1c(NC(=S)Nc2ccccc2)sc2c1CCN(C)C2 26.5%, Cn1c(N)c(C(=O)COC(=O)C23CC4CC(CC(C4)C2)C3)c(=O)n(C)c1=O 13.1%, COCCn1c(C)cc(C2=NNC(=Nc3ccc(F)cc3)SC2)c1C 20.2%, CCOc1ccc(CC(=O)Nc2ccc(S(=O)(=O)Nc3cc(C)on3)cc2)cc1OCC 2%, NC(=O)C1CC=CCC1C(=O)OCC(Cl)=C(Cl)Cl (stereo not drawn) 22%, CC1(C)Cc2ccccc2-c2nc(CN3CCOCC3)[nH]c(=O)c21 9.2%, Cc1ccc2c(c1)N(C(=O)CCC(=O)N1CCc3ccccc3C1)CCO2 39.4%, CC(O)CN(Cc1ccc(Cl)cc1)CC(C)O (stereo not drawn) -2.3%, Cc1cc(NC(=O)CN2CCCC(C)C2)n(-c2nc3ccccc3s2)n1 (stereo not drawn) -3.6%, COc1ccc(CCNC(=O)CCn2c(=O)oc3ccccc32)cc1OC 1.4%, CC(=O)NC(Cc1ccc(F)cc1)C(=O)O (stereo not drawn) -5.1%, Cc1ccc(N2C(=O)C3C(c4ccccc4)(C2=O)C3(c2ccccc2)c2ccccc2)cc1 (stereo not drawn) 8.1%, Cc1ccc(S(=O)(=O)N2CCN(C(=O)CCC(=O)NC3CCCc4ccccc43)CC2)cc1 (stereo not drawn) 23.8%, O=C(Nc1cccc2ccccc12)c1onc2c1CCCC2 7.1%, Cc1nnc(NC(=O)Nc2ccc(Cl)c(Cl)c2)s1 -9.1%, Cc1ccc(S(=O)(=O)NC(C)C(=O)Nc2ccccc2C(=O)N2CCCC2)cc1 (stereo not drawn) 21.6%, CCC1CCCCN1CCCNC(=O)C1CCC(Cn2c(=O)[nH]c3ccccc3c2=O)CC1 (stereo not drawn) 6%, Cc1ccc(C(=O)Nc2nnc(-c3cccs3)s2)cc1C -8.8%, COc1ccc(Cl)cc1NC(=O)c1oc(C)nc1C -9%, COC(=O)c1ccccc1NC(=O)CN(Cc1ccccc1)S(C)(=O)=O 17.1%, COc1ccc(Br)cc1S(=O)(=O)N1CCN=C1C 40.3%, CCOC(=O)C1C(=O)OC2(CCCC2)C1C(=O)OCC (stereo not drawn) 23.9%, O=c1c2ccccc2nc(N/N=C/c2ccccc2)n1O -14.2%, O=c1c2ccccc2nc(CSc2nnnn2-c2ccccc2)n1-c1ccccc1 -5.9%, O=S(=O)(O)c1nc2ccccc2n1Cc1ccc(Cl)cc1Cl 11.3%, Cc1nc2ccc(C(=O)N3CCSCC3)cc2s1 -5.2%, CCCCC(=O)N(c1ccc(OC)cc1)C1C=CS(=O)(=O)C1 (stereo not drawn) 19.8%, CCC(=O)N(C)C(c1ccccc1Cl)c1nnnn1-c1c(C)cccc1C (stereo not drawn) 11.1%, CC1(C)N=C(c2ccccn2)C(C)(C)N1O 29.9%, CCn1c(=N)c(C(=O)NCCCOC)cc2c(=O)n3cccc(C)c3nc21 -9.8%, O=C(CCCn1c(=O)oc2ccccc21)Nc1cccnc1 24.5%, OC(CN1C2=NCCCN2c2ccccc21)c1ccc(Br)cc1 (stereo not drawn) 11.9%, O=c1c(-c2ccccc2)coc2c(CN3CCOCC3)c(O)ccc12 10.1%, O=C(CSc1nc2ccccc2o1)N1CCN(c2ccc(Cl)cc2)CC1 4.3%, O=C(/C=C/c1cc2c(cc1Br)OCO2)NCc1ccc(Cl)cc1 -11.1%, COc1ccc(-c2csc3nc(-c4ccccc4F)oc(=O)c23)cc1OC 25.3%, Cc1nnc(NC2=NCCCCC2)o1 -3.5%, Cc1cc(N(C)C)cc(C)[n+]1[O-] -6.3%, COc1ccc(C(=O)n2nc(-c3ccc(C)cc3)nc2N)cc1OC -2.6%, Cc1cccc(N2C(=O)c3cccnc3C2=O)c1 10.5%, O=C(Cc1ccc(-n2c(=O)c3sccc3n(Cc3ccc(F)cc3)c2=O)cc1)NCc1ccco1 49.5%, CCn1c(-c2ccoc2C)n[nH]c1=S 1.3%, N#CC(=C1CCCC1)c1nc(-c2ccc(Cl)cc2)cs1 43.3%, COC(=O)c1ccc(NC(=O)c2ccccc2NS(=O)(=O)c2ccccc2)cc1 41.7%, O=C(NCc1cccs1)C1CCN(S(=O)(=O)c2ccc3c(c2)OCCO3)CC1 17.6%, COCCNC(=O)c1onc(CSc2cccc(C)c2)c1C(=O)O 39.1%, CCOc1ccc2cc(C#N)c(SCC(=O)OC)nc2c1 4.1%, CCCCCN1CC(O)=C(c2ccccc2)C1=N -0.3%, C=CCOc1ccc(C2/C(=C(\O)c3c(C)[nH]c(C(=O)OC)c3C)C(=O)C(=O)N2CCN(C)C)cc1 (stereo not drawn) 2.1%, C=C1c2cc(CC)ccc2NC(=O)N1c1ccc(C)cc1 32.6%, O=C(/C=C/Nc1ccccc1OC(F)(F)F)C(F)(F)F 18%, COc1ccccc1C1/C(=C(/O)c2ccc(OC(C)C)cc2)C(=O)C(=O)N1c1cc(C)on1 (stereo not drawn) -7.6%, Cn1c(=O)c(C(=O)Nc2ncccn2)c(O)c2ccccc21 7.9%, CCOc1ccc(C(CC(=O)O)NC(=O)COc2ccccc2)cc1 (stereo not drawn) -2.9%, O=C(OCCO)c1cc(Cl)c(C(=O)OCCO)cc1Cl 15.6%, CCc1ccccc1N(CC(=O)N1CCN(c2ccccc2F)CC1)S(C)(=O)=O -6.6%, O=C(CCN1C(=O)c2ccncc2C1=O)Nc1ccc2c(c1)OCCO2 2.4%, Cc1ccc(C2=CSC3=NS(=O)(=O)CCN23)cc1C 2.5%, COc1cc(OC)cc(C(=O)Nc2ncc3c(n2)CC(C)(C)CC3=O)c1 9.1%, CC(C)NS(=O)(=O)c1ccc(OCC(=O)Nc2ccc3c(c2)OCCO3)cc1 28.9%, O=C(O)CCCCc1nc2ccccc2s1 -6.9%, Cc1c(C(=O)N2CC(C)OC(C)C2)sc2nc(-c3ccccc3)cn12 (stereo not drawn) 3.7%, CCc1ccccc1NC(=O)/C(=C/c1ccccc1)c1ccccc1 28.8%, Cn1c(=O)cc(OCCCC(=O)N2CCN(Cc3ccc4c(c3)OCO4)CC2)c2ccccc21 36.7%, CCc1ccc(-c2nnn(Cc3nn[nH]n3)n2)cc1 14.2%, COc1cc(Br)cc(/C=N/c2ncn[nH]2)c1O 0.3%, CCCCCOC(=O)NCCOC(=O)Nc1ccc(C(=O)OCC)cc1 4.4%, CCCCn1c(CCCNC(=O)CC)nc2ccccc21 -20%, CCOC(=O)CNC(=O)CSc1nnnn1-c1cc(C)ccc1C 13.5%, c1ccc(-n2nnnc2NC2CCCCCC2)cc1 33.5%, CC1=NCCN1S(=O)(=O)c1ccc(Br)c(C)c1 27.7%, COc1ccc(NC(=O)C(CC(C)C)NS(=O)(=O)c2ccc3c(c2)CCN3C(C)=O)cc1OC (stereo not drawn) 31.2%
